Results from PubChem BioAssay (NCATS).
Results filed as inconclusive are left out. Unmarked numbers belong to inactive results. The source made the active and inactive calls. Calls come from the whole dose curve; as a rule, active = well fitted inhibition curve with a large enough effect; inconclusive = small, poorly fitted or top-dose-only effect; inactive = no such curve, though single readings can be large or run the other way.

System: Zika virus NS2B-NS3 protease (unlinked complex)
Experiment: Primary screen GU Rhodamine qHTS for Zika virus inhibitors: Unlinked NS2B-NS3 protease assay (AID 1347159); note: nearly all actives have a fitted effect of over 60% in size
Settings: Recombinant ZIKV NS2B-NS3 protease, Rhodamine110 substrate fluorescence; series mostly up to 107 µM; activity change, negative = inhibition: at the top concentration
In short: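 A qHTS format was used, with compound concentrations ranging up to 114 microM. Each compound was preincubated with 25 nM NS2B-NS3 protease, and the substrate was then added at 1.5 microM. Curves were fitted with a 4-parameter Hill model.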
% is set by controls: 0 for no effect and ±100 for the full control effect; potency is the fitted concentration of half-maximal effect.

| Structure (SMILES) | activity change, negative = inhibition | Potency |
| --- | --- | --- |
| COc1cc(OC)c2c(=O)[nH]c(-c3cc(C)c(OCCO)c(C)c3)nc2c1 | -13.9% |  |
| C=C1CCC2C(C)(C)CCCC2(C)C1CC/C(C)=C\CO (centres undefined) |  | 17.8 µM (active) |
| CCCC(=O)C1(c2ccccc2)CCN(C(=O)[C@@H](Cc2ccc(OC)cc2)NC(=O)[C@@H](N)Cc2cncn2C)CC1 | 81.4% |  |
| CCOc1cc(C(C)(C)C)ccc1C1=NC(C)(c2ccc(Cl)cc2)C(C)(c2ccc(Cl)cc2)N1C(=O)N1CCN(CCCS(C)(=O)=O)CC1 (centres undefined) | 78.8% |  |
| C[C@@H]1CC[C@@]23CC[C@]4(C)[C@@](C=CC5[C@@]6(C)CC[C@H](O)C(C)(C)C6CC[C@]54C)(OC2=O)C3[C@H]1C (some centres undefined) |  | 6.31 µM (active) |
| Cc1cccc(-c2[nH]ncc2-c2ccc(F)c(-c3cnn(CCO)c3)c2)n1 | 12.8% |  |
| COc1cc(CCc2ccc(OCC=C(C)C)cc2)cc(OC)c1OC | -3.4% |  |
| CCN(CC)C(=O)C(c1ccccc1)N1CCN(c2ccc(NC(=O)c3ccccc3-c3cccnc3)cc2F)CC1 (centres undefined) | 6.49% |  |
| CC(=O)[C@H]1CC[C@H]2[C@@H]3CC=C4C[C@@H](OS(=O)(=O)O)CC[C@]4(C)[C@H]3CC[C@]12C |  | 17.8 µM (active) |
| CCNC1(C(N)=O)CN(c2nc(C)nc3c(-c4ccc(Cl)cc4)c(-c4ccccc4Cl)nn23)C1 | -11.7% |  |
| CCC(CC)C(=O)OC12C(OC(=O)C(C)C)C(C)C3(O)C(C=C(CO)CC4(O)C(=O)C(C)=CC43)C1C2(C)C (centres undefined) | -15.5% [at 57.1 µM] |  |
| CC(OC1OCCN(Cc2n[nH]c(=O)[nH]2)C1c1ccc(F)cc1)c1cc(C(F)(F)F)cc(C(F)(F)F)c1 (centres undefined) |  | 44.7 µM (active) |
| O=C(Nc1ccc(Cl)cc1)Nc1cccc(-c2cccc(N3CCCC3)n2)c1 | 0% |  |
| Cc1c(OCc2cccc(-c3ccc(C(=O)O)cc3)c2)cc2c(c1C)C(=O)C(C1CCCC1)C2 (centres undefined) |  | 1.78 µM (active) |
| CC1CCCC(O)CC(=O)c2c(O)cc(O)cc2CC(=O)O1 (centres undefined) | -5.13% |  |
| C#Cc1cccc(Nc2nc3cc(C(=O)O)ccc3c3cncnc23)c1 |  | 11.2 µM (active) |
| CC[C@@H](Nc1c(Nc2cccc(C(=O)N(C)C)c2O)c(=O)c1=O)c1cc(C(C)C)co1 |  | 22.4 µM (active) |

| Structure (SMILES) | activity change, negative = inhibition | Potency |
| --- | --- | --- |
| O=C(Nc1ccccc1C(=O)Nc1ccc(CCO)cc1)c1ccc([N+](=O)[O-])cc1 | 15.2% |  |
| C=C1/C(=C/C=C2\CCC[C@]3(C)[C@@H]([C@H](C)/C=C/[C@H](O)C4CC4)CC[C@@H]23)C[C@@H](O)C[C@@H]1O |  | 50.1 µM (active) |
| CCCCc1ccc(NS(=O)(=O)c2ccc(F)cc2)cc1 |  | 50.1 µM (active) |
| CCC/C=C/c1cc2c(C=O)c(O)c(CC=C(C)C)cc2o1 |  | 7.94 µM (active) |
| CCc1c(Cl)c(O)c(Cl)c(O)c1C(=O)O[C@H]1[C@H](O)[C@H](OC)[C@H](OC/C2=C\C=C\C[C@H](O)/C(C)=C\[C@H](CC)[C@@H](O[C@@H]3OC(C)(C)[C@@H](OC(=O)C(C)C)[C@H](O)[C@@H]3O)/C(C)=C/C(C)=C/C[C@@H]([C@@H](C)O)OC2=O)O[C@@H]1C |  | 11.2 µM (active) |
| C=C(C(=O)O)[C@@H]1CC=C(CCC(C)=O)[C@@H](C)CC1 |  | 56.2 µM (active) |
| CN1CC[C@@H](c2c(O)cc(O)c3c(=O)cc(-c4ccc(C(F)(F)F)cc4Cl)oc23)[C@@H]1CO | 52.2% |  |
| O=C1C[C@]23C=CCN4CCC5c6cc7c(cc6N1[C@@]5(CC2)C43)OCO7 (some centres undefined) | -11.9% |  |
| Cn1ncnc1[C@@H]1c2n[nH]c(=O)c3cc(F)cc(c23)N[C@H]1c1ccc(F)cc1 | 24% |  |
| C=C1C(=O)O[C@H]2C3=C(C)CCC[C@]3(C)C(=O)C[C@@H]12 | -0.0603% |  |
| COc1ccnc(CS(=O)c2nc3cc(OC(F)F)ccc3[nH]2)c1OC (centres undefined) | 0% |  |
| COc1ccc(S(=O)(=O)Nc2cc(Cl)cc(Cl)c2OC)cc1N1CCNCC1 | 24.9% |  |
| COc1ccc(C2=NC(c3ccc(Cl)cc3)C(c3ccc(Cl)cc3)N2C(=O)N2CCNC(=O)C2)c(OC(C)C)c1 (centres undefined) | 8.98% |  |
| COC1C(OC(=O)/C=C/C=C/C=C/C=C/C(=O)O)CCC2(CO2)C1C1(C)OC1CC=C(C)C (centres undefined) |  | 8.91 µM (active) |
| CC/C(C)=C/C(=O)OC1C(OC2(C)CCC3C(C4C(C)CCC42)C3(C)C)OC(C)C(O)C1O (centres undefined) |  | 14.1 µM (active) |
| CCCn1cc2c(nc(NC(=O)Nc3ccc(OC)cc3)n3nc(-c4ccco4)nc23)n1 | -0.109% |  |
| COc1ccc2nc3n[nH]c(C)c3c(NCCOCCO)c2c1 | 11.9% |  |
